From PubChem BioAssay AID1117319 (Southern Research Institute, 2015)
Several values for one entry are separate records, joined by “and”; a condition that tells them apart may be missing. Identical values can stand only once. In all, about 260,000 compounds went through this assay and about 1,500 (0.58%) were called active. Not shown: some 5% with an inconclusive outcome.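 Rule for the calls: active = inhibition above a set limit at one or more doses, reproduced on every date tested; inconclusive = results disagree between test dates, or hit never tested in dose response; inactive = the rest.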 A selection follows. Measured potencies and affinities stand elsewhere.

target: Virion infectivity factor (Human immunodeficiency virus type 1 group M subtype B (isolate BH10)) + Virion infectivity factor (Human immunodeficiency virus type 1 group M subtype B (isolate BRU/LAI)) + Virion infectivity factor (Human immunodeficiency virus type 1 group M subtype B (isolate PCV12)) + Virion infectivity factor (Human immunodeficiency virus type 1 group M subtype B (isolate HXB2)) + DNA dC->dU-editing enzyme APOBEC-3G (Homo sapiens) (UniProt P69720+P69721+P69722+P69723+Q9HC16); test: inhibitors of Vif binding to APOBEC3G peptide, primary screen, biochemical, TR-FRET, GST-Vif 1-94, biotin-A3G peptide, dose response retest (AID 1117319); settings: hits give high values;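 note: Vif residues 1-94 fused to GST binding biotinylated APOBEC3G peptide 110-148; 0% = full assay without inhibitor and 100% = GST in place of GST-Vif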

inhibition, inactive:
O=C(Nc1ccc2oc(-c3cccnc3)nc2c1)c1cc2ccccc2o1 20.3%, COc1ccc(-n2nnc3c(=O)n(Cc4cc(C)ccc4C)cnc32)cc1 -0.91%, CCN(CC)CCNC(=O)c1cc([N+](=O)[O-])c(N(C)C)cc1OC 12.4%, COc1ccccc1NC(=S)NCCSc1ccc(C)cc1 9.9%, O=C1/C(=C/c2cccc(Br)c2)SC(=S)N1CCC(=O)N(CCO)c1ccccc1 -10.6%, Cc1ccc(S(=O)(=O)N2CCCCC2)cc1C(=O)NCCCN1CCOCC1 1.73%, Cc1cc(C)c(S(=O)(=O)NCC2CCC(C(=O)NCCCN3CCOCC3)CC2)c(C)c1 (stereo unspecified) 3.66%, COc1ccc(S(=O)(=O)NCC2CCC(C(=O)N3CCC4(CC3)OCCO4)CC2)cc1 (stereo unspecified) 0.18% and -4.29%, Cc1ccc(-n2nc3c(c2NC(=O)c2ccccc2Br)CS(=O)C3)cc1 (stereo unspecified) 0.72%, O=c1[nH][nH]c(C(F)(F)F)c1/C=N/N1CCOCC1 -7.03%, C/C(=N\Nc1ccc(Cl)c(C(=O)O)c1)c1ccccn1 -6.06%, C/C(=N\Nc1ccc(Cl)c(C(=O)O)c1)c1cccs1 -4.46%, COC(=O)C1=C(C)NC(=O)/C1=C\c1ccc2c(c1)OCO2 16%, COC(=O)C1=C(C)N(Cc2ccco2)C(=O)/C1=C\c1ccc([N+](=O)[O-])cc1 -12.1%, COC(=O)C1=C(C)NC(=O)/C1=C\c1cc(C)n(-c2c(C)cccc2C)c1C 22.2%, COC(=O)C1=C(O)/C(=C\c2cc(C)n(-c3ccccc3F)c2C)N=C1C 25.1%, CCN1C(=O)/C(=C\c2cccs2)C(C(=O)OC)=C1C 2.01%, COC(=O)C1=C(C)NC(=O)/C1=C\N(C)C 5.9%, CCOc1cc(/C=C2\C(=O)N(Cc3ccco3)C(C)=C2C(=O)OC)ccc1O 24.1%, COC(=O)C1=C(C)N(C)C(=O)/C1=C\c1ccco1 9.7%, CC(Sc1ncccn1)C(=O)Nc1ccc2c(c1)OCCO2 (stereo unspecified) -5.22%, Nc1cc(S(=O)(=O)Nc2ccc(Cl)cc2)ccc1N1CCOCC1 0.79%, COc1ccccc1Nc1nnc(SCC(=O)NC2CCCC2)s1 -10.8%, O=C(CCCOc1ccccc1)N1CCN(C(=O)c2ccco2)CC1 -5.18%, Cc1ccc(-c2nnc(-c3ccncc3)n2-c2ccc(C)cc2)cc1 -0.95%, COC(=O)C1=C(C)N(CC(C)C)C(=O)/C1=C\c1cccs1 2.91%, C=CCN1C(=O)/C(=C\c2cccs2)C(C(=O)OC)=C1C 0.55%, O=C(Nc1ccccc1)c1ccc(Cn2cc(C(F)(F)F)ccc2=O)cc1 -1.59%, O=S(=O)(NCc1ccccn1)c1ccc2c(c1)OCCO2 -0.75%, CCOc1ccc(C(=O)NCC(=O)NCC(c2ccco2)N2CCCCC2)cc1 (stereo unspecified) -8.81%, CC[n+]1c(/C=C2\C=C(C)CC(C)C2)sc2ccccc21 (stereo unspecified) 26%, CC[n+]1c(/C=C2\C=C(C)CC(C)(C)C2)sc2ccccc21 25.8%, CCCCOc1ccc(/C=c2\sc3ncnn3c2=O)cc1 6.23%, CCSc1nc2c(sc3nc(C)cc(C)c32)c(=O)[nH]1 -3.63%, CCOCCCNC(=O)C(NC(=O)C1CCC(=O)N1)c1ccc(C)cc1 (stereo unspecified) 8.49%, C#CC(C)OC(=O)Nc1cnccc1C(F)(F)F (stereo unspecified) 31.2%, COc1cccc(N2C(=O)CC(Nc3ccc(N4CCOCC4)cc3)C2=O)c1 (stereo unspecified) 27.7%, O=C1CC(Nc2ccccc2)C(=O)N1c1ccc(N2CCOCC2)cc1 (stereo unspecified) 29%, Cc1ccc(CN2C(=O)CC(Nc3ccc(N4CCOCC4)cc3)C2=O)cc1 (stereo unspecified) 4.98%, CC(C)CC(=O)Nc1ccc(N2CCOCC2)cc1 -0.35%, Cc1ccc(NC2CC(=O)N(c3ccc(N4CCCCC4)cc3)C2=O)cc1 (stereo unspecified) 25.5%, O=C(CN1C(=O)C(=O)N(C2CCCC2)C1=O)Nc1ccc(N2CCOCC2)cc1 -7.86%, O=C1CC(Nc2ccc(N3CCOCC3)cc2)C(=O)N1c1ccccc1 (stereo unspecified) 16.9%, COc1ccc(NC2CC(=O)N(C(C)C)C2=O)cc1 (stereo unspecified) 1.77%, COc1cccc(CC(NC(C)=O)C(=O)NC2CCN(S(=O)(=O)c3ccc(F)cc3)CC2)c1OC (stereo unspecified) -17.6%, CCCCn1c(N)c(N(CCOC)C(=O)CCCc2nc3ccccc3c(=O)[nH]2)c(=O)[nH]c1=O -0.43%, COc1ccc(CC(=O)NCCS(=O)(=O)N2CCN(c3ccccc3OC)CC2)cc1 -3.77%, CCOc1ccc(CCNC(=O)COC(=O)Cc2c[nH]c3ccccc23)cc1OCC 2.44%, CCOCCCNCc1cccc(OC)c1 -0.48%, CN1CCN(S(=O)(=O)c2ccc(Oc3ccc(Br)cc3F)nc2)CC1 -0.65%, COc1cccc(CC(=O)OCC(=O)c2cc(OC)ccc2OC)c1 18.9%, Cc1cc(C)cc(N2CN=c3s/c(=C\c4ccco4)c(=O)n3C2)c1 3.97%, O=C1C(Cl)=C(NC(=O)c2ccccc2)C(=O)C(Cl)=C1NC(=O)c1ccccc1 20.2%, CN(C)c1ccc(NC2=C(Cl)C(=O)c3ccccc3C2=O)cc1 20.1%, O=C(Nc1ccc2cn[nH]c2c1)c1c(Cl)cccc1Cl 2.79%, CCC(=O)Nc1c(C)cc(C)cc1Cl 1.1%, CCNC1=C(Cl)C(=O)c2ccccc2C1=O 2.59%, CC(=O)Nc1ccc(NC2=C(Cl)C(=O)c3ccccc3C2=O)cc1 11.5%, CCCC(=O)Nc1ccccc1NC(=O)CCC 16.5%, O=C1C(Cl)=C(Nc2ccccc2)C(=O)c2ccccc21 -1.3%, CC(c1ccccc1)C1NC(C(=O)O)CS1 (stereo unspecified) -0.34%
